Measured values as given in PubChem BioAssay (EPA / NIEHS).
Records with an inconclusive call do not appear. Calls of active or inactive are those of the source. The calls were made as follows, unless noted: active = hit-call score of the fitted dose curve at least 0.9, where 1 is the maximum; inconclusive = response in the unintended direction; inactive = score below 0.9.

Key:
[1] = molecular target: Bile acid receptor (Homo sapiens) (UniProt Q96RI1); experiment: ATG_IR1_CIS: Attagene CIS-FACTORIAL HepG2 Assay for human Nuclear Receptor Subfamily 1 Group H Member 4 (NR1H4), IR1 submotif (AID 2282946; active = hit-call score of the fitted dose curve at least 0.9, where 1 is the maximum; inactive = score below 0.9); conditions: IR1 reporter transcription, actives raise or lower the signal
Summary of the method: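 Transient MRTU transfection, HepG2; 24 h dosing; RNA → RT-PCR → 6-FAM primer extension → HpaI digest → capillary electrophoresis fluorescence. Gain/loss of signal fitted relative to DMSO.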

[2] = molecular target: Nuclear receptor subfamily 1 group I member 3 (Homo sapiens) (UniProt Q14994); experiment: ATG_CAR_TRANS: Attagene TRANS-FACTORIAL HepG2 Assay for human Constitutive Androstane Receptor (CAR) (AID 2282969); conditions: HepG2 Attagene TRANS-FACTORIAL CAR reporter;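 also: activators raise reporter mRNA above DMSO so AC50 marks induction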
Summary of the method: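 HepG2 cells transiently transfected with multiplexed GAL4-UAS reporter units expressing chimeric NR-Gal4 proteins; compound exposure 24 h. Reporter mRNA measured by RT-PCR, 6-FAM labelling, HpaI digestion and capillary electrophoresis; gain-of-signal fitted against DMSO baseline.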

[3] = molecular target: Nuclear receptor subfamily 4 group A member 2 (Homo sapiens) (UniProt P43354); experiment: ATG_NURR1_TRANS: Attagene TRANS-FACTORIAL HepG2 Assay for human Nuclear Receptor Related Protein 1 (NURR1) (AID 2282985); conditions: HepG2 Attagene TRANS reporter, mRNA readout
Summary of the method: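 After 24 h chemical dosing, total RNA from transiently transfected HepG2 cells was reverse-transcribed and reporter cDNA PCR-amplified, FAM-labelled and analysed by capillary electrophoresis. Activity fitted in positive direction, DMSO as negative control.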

[4] = molecular target: human Peroxisome Proliferator-activated Receptor delta (PPARd), PPARD (gene 5467) (UniProt Q03181); experiment: ATG_PPARd_TRANS: Attagene TRANS-FACTORIAL HepG2 Assay for human Peroxisome Proliferator-activated Receptor delta (PPARd) (AID 2283002)
Summary of the method: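 HepG2 cells transiently transfected with multiplexed GAL4-UAS reporter units and exogenous chimeric NR-Gal4 proteins; 24 h compound exposure. Reporter mRNA measured by RT-PCR, 6-FAM labelling, HpaI digestion and capillary electrophoresis; gain of signal versus DMSO.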

[5] = molecular target: human RAR-related Orphan Receptor beta (RORb), RORB (gene 6096) (UniProt Q92753); experiment: ATG_RORb_TRANS: Attagene TRANS-FACTORIAL HepG2 Assay for human RAR-related Orphan Receptor beta (RORb) (AID 2283010)
Summary of the method: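 HepG2 cells transiently transfected with GAL4-UAS reporter units expressing chimeric NR-Gal4 protein; reporter mRNA measured 24 h after dosing by RT-PCR, 6-FAM labelling and capillary electrophoresis. Gain-of-signal fitted relative to DMSO baseline.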

[6] = molecular target: human RAR-related Orphan Receptor gamma (RORg), RORC (gene 6097) (UniProt P51449); experiment: ATG_RORg_TRANS: Attagene TRANS-FACTORIAL HepG2 Assay for human RAR-related Orphan Receptor gamma (RORg) (AID 2283011)
Summary of the method: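 Transient MRTU transfection of HepG2 (TRANS format, exogenous NR-Gal4 chimera). 24 h dosing. Total RNA → oligo(dT) RT → PCR → 6-FAM labelling → HpaI cut → CE. Gain vs DMSO.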

[7] = TOX21_p53_BLA_p3_viability: Viability Assessment in the Tox21 HCT-116 p53 Agonism Beta-lactamase Assay, Phase 3 (AID 2283593);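 also: cells exposed to compound for 16 h before reading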
Summary of the method: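 HCT-116 cells (4000/well) rested 5 h at 37C, then got DMSO compounds by pin tool (217-fold dilution) for 16 h at 37C, 5% CO2. After the bla read, CellTiter-Glo was added and luminescence read at 30 min, room temperature.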

[8] = TOX21_p53_BLA_p4_viability: Viability Assessment in the Tox21 HCT-116 p53 Agonism Beta-lactamase Assay, Phase 4 (AID 2283597);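 also: hits lower the luminescence signal meaning cytotoxicity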
Summary of the method: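 We seeded HCT116 p53 reporter cells at 4000/well and waited 5 h. We then added compounds in DMSO at a 217-fold dilution and incubated for 16 h. Viability was read as CellTiter-Glo luminescence after 30 min at RT.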

[9] = ACEA_ER_AUC_viability: ACEA Biosciences xCELLigence Real-Time Cell Analysis on Estrogen Receptor Agonism for Viability (AID 2283782);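 also: continuous compound exposure with impedance area under curve over 80 h; hit means loss of impedance signal meaning reduced cell growth or viability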
Summary of the method: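 T-47D human breast cells in phenol red-free RPMI1640 with 10% charcoal-stripped FBS were dosed with an 8-point 1:4 dilution series from 100 uM top final concentration, in duplicate. Impedance-based growth was followed for 80 h; AUC analysed versus DMSO.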

[10] = molecular target: Oxysterols receptor LXR-beta (Homo sapiens) (UniProt P55055); experiment: ATG_LXRb_TRANS: Attagene TRANS-FACTORIAL HepG2 Assay for human Liver X Receptor beta (LXRb) (AID 2282981); conditions: HepG2 Attagene TRANS GAL4-LXRb reporter, mRNA
Summary of the method: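 In this TRANS format, exogenous chimeric NR-Gal4 protein activity, not endogenous factors, drives reporter expression in transfected human HepG2 cells. Exposure lasted 24 h; reporter mRNA was read by fluorescent capillary electrophoresis.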

[11] = ATG_M_32_TRANS: Attagene TRANS-FACTORIAL HepG2 Assay for M32 Transcription Factor (Internal Marker) (AID 2282984); conditions: HepG2 Attagene TRANS M32 internal marker reporter;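 also: transcript level of a background control reporter unit measured by RT-PCR and capillary electrophoresis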
Summary of the method: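 Human hepatoma HepG2, transient MRTU transfection, 24 h treatment. RNA → RT-PCR → fluorescent primer extension → HpaI digest (2 h, 37 C) → CE. Positive-direction fit vs DMSO.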

[12] = molecular target: human Thyroid Receptor alpha (THRa1), THRA (gene 7067) (UniProt P10827); experiment: ATG_THRa1_TRANS: Attagene TRANS-FACTORIAL HepG2 Assay for human Thyroid Receptor alpha (THRa1) (AID 2283014)
Summary of the method: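 Transient HepG2 transfection, NR-Gal4 chimera driving GAL4-UAS reporters; 24 h compound exposure; total RNA, oligo(dT) RT, PCR, fluorescent primer extension, capillary electrophoresis. Upward direction vs DMSO control.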

[13] = molecular target: Retinoic acid receptor alpha (Homo sapiens) (UniProt P10276); experiment: ATG_DR5_RAR_CIS: Attagene CIS-FACTORIAL HepG2 Assay for human Retinoic Acid Receptor Alpha (RARE), DR5 submotif (AID 2282934; active = hit-call score of the fitted dose curve at least 0.9, where 1 is the maximum; inactive = score below 0.9); conditions: HepG2 Attagene cis-factorial RARE DR5 reporter, mRNA; actives raise or lower the signal
Summary of the method: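 HepG2 cells transiently transfected with multiplexed reporter units under cis (DR5 RARE) promoters, so endogenous transcription factor activity is measured. After 24 h compound exposure, reporter mRNA is quantified by RT-PCR with fluorescent labelling and capillary electrophoresis; bidirectional fitting versus DMSO.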

[14] = ATG_M_19_TRANS: Attagene TRANS-FACTORIAL HepG2 Assay for M19 Transcription Factor (Internal Marker) (AID 2282974); conditions: HepG2 Attagene TRANS-FACTORIAL M19 internal marker reporter
Summary of the method: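 HepG2 cells transiently transfected with multiple GAL4-UAS reporter transcription units were exposed to chemicals for 24 h. Reporter mRNA was read by RT-PCR, 6-FAM primer extension, HpaI digestion and capillary electrophoresis; gain of signal fitted relative to DMSO.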

[15] = molecular target: Oxysterols receptor LXR-alpha (Homo sapiens) (UniProt Q13133); experiment: ATG_LXRa_TRANS: Attagene TRANS-FACTORIAL HepG2 Assay for human Liver X Receptor alpha (LXRa) (AID 2282980); conditions: HepG2 Attagene TRANS reporter, LXRa transactivation
Summary of the method: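 Read-out: reporter transcript levels by RT-PCR plus capillary electrophoresis, fluorescence intensity. Transiently transfected HepG2, exogenous NR-GAL4 chimera, GAL4-UAS reporters; 24 h compound exposure. Activity = increase over DMSO negative control.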

[16] = TOX21_p53_BLA_p2_viability: Viability Assessment in the Tox21 HCT-116 p53 Agonism Beta-lactamase Assay, Phase 2 (AID 2283591);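 also: compound exposure lasted 16 h at 37 °C; actives lower the ATP signal meaning cytotoxicity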
Summary of the method: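 HCT-116 p53-bla cells (4000/well) rested 5 h at 37C, then received compounds in DMSO (217-fold dilution) for 16 h at 37C, 5% CO2. After the CCF4 read, CellTiter-Glo was added; ATP luminescence was read after 30 min at room temperature.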

[17] = CCTE_Harrill_HTTr_Viability_MCF7: CCTE's 6-hour Cell Viability Assessment for the High-Throughput Transcriptomics (HTTr) Platform, in MCF-7 cells cultured in DMEM + 10% fetal bovine serum, Harrill Lab (AID 2284010; active = hit-call score of the fitted dose curve at least 0.9, where 1 is the maximum; inactive = score below 0.9)
Summary of the method: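 MCF-7 cells in DMEM + 10% FBS, 384-well, exposed 6 h to an eight-point dilution series. Membrane integrity scored by high-content imaging of propidium iodide exclusion; bidirectional fit versus DMSO.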

[18] = CCTE_Harrill_HTTr_Apoptosis_MCF7: CCTE's 6-hour Apoptosis Assessment for the High-Throughput Transcriptomics (HTTr) Platform, in MCF-7 cells cultured in DMEM + 10% fetal bovine serum, Harrill Lab (AID 2284011; active = hit-call score of the fitted dose curve at least 0.9, where 1 is the maximum; inactive = score below 0.9)
Summary of the method: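 Read-out: CellEvent Caspase 3/7 Green signal by high content imaging, gain-of-signal indicating apoptosis. MCF-7 cells, DMEM + 10% FBS, eight-point dilution series, 6 h exposure. Curves fitted bidirectionally relative to DMSO negative control.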

[19] = ATG_GAL4_TRANS: Attagene TRANS-FACTORIAL HepG2 Assay for GAL4 (Internal Marker) (AID 2282976); conditions: HepG2 Attagene TRANS GAL4 internal marker reporter
Summary of the method: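 RT-PCR/capillary electrophoresis readout of reporter mRNA. HepG2, transient MRTU transfection (GAL4-UAS reporters), 24 h compound exposure. Background-control endpoint, positive direction vs DMSO baseline.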

[20] = ATG_PPRE_CIS: Attagene CIS-FACTORIAL HepG2 Assay for human Peroxisome Proliferator-activated Response Element (PPRE) (AID 2282958; active = hit-call score of the fitted dose curve at least 0.9, where 1 is the maximum; inactive = score below 0.9); conditions: HepG2 PPRE cis-element reporter, Attagene transcription factor profiling; actives raise or lower the signal
Summary of the method: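 HepG2 cells transiently transfected with multiplexed cis-element reporter units measure endogenous transcription factor activity. After 24 h compound exposure, reporter mRNA is quantified by RT-PCR, 6-FAM labeling, HpaI digestion and capillary electrophoresis; bidirectional fits are made against DMSO baseline.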

Sequence of human RAR-related Orphan Receptor gamma (RORg), RORC (gene 6097) (P51449 whole entry, looked up, the tested form may be a part): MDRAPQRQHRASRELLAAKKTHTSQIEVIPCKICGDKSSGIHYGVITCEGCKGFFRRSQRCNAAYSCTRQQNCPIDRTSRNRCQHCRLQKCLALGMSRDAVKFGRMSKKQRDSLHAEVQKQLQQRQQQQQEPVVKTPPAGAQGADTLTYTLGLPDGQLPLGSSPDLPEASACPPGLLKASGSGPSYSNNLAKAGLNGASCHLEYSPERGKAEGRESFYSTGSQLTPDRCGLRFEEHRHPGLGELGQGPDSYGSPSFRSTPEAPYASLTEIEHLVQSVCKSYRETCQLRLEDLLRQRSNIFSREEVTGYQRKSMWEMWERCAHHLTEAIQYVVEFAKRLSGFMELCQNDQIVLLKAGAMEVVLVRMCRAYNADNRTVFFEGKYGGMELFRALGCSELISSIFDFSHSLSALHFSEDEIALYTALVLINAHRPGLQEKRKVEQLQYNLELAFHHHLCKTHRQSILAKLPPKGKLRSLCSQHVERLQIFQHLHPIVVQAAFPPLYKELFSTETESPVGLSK
Sequence of Oxysterols receptor LXR-alpha (Homo sapiens) (Q13133 whole entry, looked up, the tested form may be a part): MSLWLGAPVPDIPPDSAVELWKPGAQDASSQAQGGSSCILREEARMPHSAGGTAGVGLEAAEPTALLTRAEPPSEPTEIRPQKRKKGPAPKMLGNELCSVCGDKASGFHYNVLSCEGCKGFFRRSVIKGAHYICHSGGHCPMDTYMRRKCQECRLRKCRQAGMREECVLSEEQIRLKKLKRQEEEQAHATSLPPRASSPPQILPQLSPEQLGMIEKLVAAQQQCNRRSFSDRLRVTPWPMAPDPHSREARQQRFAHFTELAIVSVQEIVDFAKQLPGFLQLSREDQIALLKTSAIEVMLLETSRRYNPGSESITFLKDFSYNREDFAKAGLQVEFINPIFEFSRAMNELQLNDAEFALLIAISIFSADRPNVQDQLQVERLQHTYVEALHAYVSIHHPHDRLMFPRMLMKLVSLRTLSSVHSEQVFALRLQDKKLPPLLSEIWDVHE
Sequence of Nuclear receptor subfamily 4 group A member 2 (Homo sapiens) (P43354 whole entry, looked up): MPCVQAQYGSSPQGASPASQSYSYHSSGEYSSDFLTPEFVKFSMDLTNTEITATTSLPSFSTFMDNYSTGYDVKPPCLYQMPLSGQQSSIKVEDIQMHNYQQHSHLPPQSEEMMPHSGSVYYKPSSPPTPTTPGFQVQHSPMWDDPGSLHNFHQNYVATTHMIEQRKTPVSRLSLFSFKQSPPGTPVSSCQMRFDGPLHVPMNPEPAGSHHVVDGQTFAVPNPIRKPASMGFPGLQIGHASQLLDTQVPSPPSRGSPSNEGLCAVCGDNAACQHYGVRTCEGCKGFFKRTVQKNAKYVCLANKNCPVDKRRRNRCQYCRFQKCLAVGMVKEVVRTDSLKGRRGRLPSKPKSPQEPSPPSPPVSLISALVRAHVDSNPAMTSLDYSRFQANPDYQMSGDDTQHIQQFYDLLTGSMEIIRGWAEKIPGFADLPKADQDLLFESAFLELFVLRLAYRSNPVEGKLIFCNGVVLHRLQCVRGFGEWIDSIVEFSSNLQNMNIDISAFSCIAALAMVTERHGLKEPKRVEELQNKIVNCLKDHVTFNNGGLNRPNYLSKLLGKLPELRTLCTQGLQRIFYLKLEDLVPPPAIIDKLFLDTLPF
Sequence of human Thyroid Receptor alpha (THRa1), THRA (gene 7067) (P10827 whole entry, looked up, the tested form may be a part): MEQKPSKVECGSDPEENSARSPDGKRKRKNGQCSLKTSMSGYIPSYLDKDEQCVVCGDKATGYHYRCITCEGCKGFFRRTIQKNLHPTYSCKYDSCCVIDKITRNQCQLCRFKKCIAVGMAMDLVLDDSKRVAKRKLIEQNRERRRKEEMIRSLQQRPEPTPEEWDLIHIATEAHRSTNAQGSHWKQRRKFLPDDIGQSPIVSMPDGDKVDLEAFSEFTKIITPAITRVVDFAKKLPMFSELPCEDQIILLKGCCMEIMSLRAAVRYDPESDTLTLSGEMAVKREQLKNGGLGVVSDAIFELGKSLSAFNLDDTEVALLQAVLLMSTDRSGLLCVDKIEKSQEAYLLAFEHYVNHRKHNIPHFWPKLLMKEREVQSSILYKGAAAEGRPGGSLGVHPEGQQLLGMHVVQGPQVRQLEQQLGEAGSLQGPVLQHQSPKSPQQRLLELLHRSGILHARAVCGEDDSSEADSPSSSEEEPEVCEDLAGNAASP
Sequence of Oxysterols receptor LXR-beta (Homo sapiens) (P55055 whole entry, looked up, the tested form may be a part): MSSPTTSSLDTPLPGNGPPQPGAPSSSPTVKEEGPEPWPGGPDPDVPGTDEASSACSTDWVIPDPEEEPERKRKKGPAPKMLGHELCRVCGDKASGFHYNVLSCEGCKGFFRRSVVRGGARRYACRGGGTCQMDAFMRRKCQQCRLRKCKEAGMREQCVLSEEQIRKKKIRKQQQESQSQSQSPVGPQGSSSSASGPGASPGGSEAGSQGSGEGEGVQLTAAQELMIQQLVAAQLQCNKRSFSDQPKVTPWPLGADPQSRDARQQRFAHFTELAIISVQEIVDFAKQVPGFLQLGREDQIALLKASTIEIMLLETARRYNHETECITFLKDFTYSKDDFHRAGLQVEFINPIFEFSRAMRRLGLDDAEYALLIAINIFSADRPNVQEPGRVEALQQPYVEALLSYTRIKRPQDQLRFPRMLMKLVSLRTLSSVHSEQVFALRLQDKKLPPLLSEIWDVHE
Sequence of Retinoic acid receptor alpha (Homo sapiens) (P10276 whole entry, looked up): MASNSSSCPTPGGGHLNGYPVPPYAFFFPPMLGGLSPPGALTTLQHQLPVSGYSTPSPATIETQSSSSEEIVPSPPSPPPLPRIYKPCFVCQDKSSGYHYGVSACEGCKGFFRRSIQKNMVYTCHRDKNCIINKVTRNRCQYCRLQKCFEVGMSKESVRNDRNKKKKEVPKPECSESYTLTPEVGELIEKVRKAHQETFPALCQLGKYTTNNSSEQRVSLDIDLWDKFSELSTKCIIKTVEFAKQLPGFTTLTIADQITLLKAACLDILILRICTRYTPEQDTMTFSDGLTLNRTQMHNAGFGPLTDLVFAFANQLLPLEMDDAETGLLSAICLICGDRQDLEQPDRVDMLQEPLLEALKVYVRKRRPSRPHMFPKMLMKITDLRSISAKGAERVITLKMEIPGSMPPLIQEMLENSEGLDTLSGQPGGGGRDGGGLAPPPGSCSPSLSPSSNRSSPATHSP
Sequence of human RAR-related Orphan Receptor beta (RORb), RORB (gene 6096) (Q92753 whole entry, looked up, the tested form may be a part): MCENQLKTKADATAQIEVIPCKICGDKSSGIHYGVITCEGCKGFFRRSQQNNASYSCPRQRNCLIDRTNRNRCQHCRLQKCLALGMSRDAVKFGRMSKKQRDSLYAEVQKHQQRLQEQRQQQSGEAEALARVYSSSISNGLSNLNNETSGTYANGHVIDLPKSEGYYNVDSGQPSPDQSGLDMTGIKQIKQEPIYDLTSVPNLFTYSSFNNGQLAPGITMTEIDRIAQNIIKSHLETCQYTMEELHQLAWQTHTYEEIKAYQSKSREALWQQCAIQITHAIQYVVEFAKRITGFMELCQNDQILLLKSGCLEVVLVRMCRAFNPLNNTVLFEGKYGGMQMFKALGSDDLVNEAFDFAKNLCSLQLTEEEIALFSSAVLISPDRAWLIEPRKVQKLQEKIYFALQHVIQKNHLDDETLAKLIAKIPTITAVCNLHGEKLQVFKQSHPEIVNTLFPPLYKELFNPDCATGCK
Sequence of Bile acid receptor (Homo sapiens) (Q96RI1 whole entry, looked up): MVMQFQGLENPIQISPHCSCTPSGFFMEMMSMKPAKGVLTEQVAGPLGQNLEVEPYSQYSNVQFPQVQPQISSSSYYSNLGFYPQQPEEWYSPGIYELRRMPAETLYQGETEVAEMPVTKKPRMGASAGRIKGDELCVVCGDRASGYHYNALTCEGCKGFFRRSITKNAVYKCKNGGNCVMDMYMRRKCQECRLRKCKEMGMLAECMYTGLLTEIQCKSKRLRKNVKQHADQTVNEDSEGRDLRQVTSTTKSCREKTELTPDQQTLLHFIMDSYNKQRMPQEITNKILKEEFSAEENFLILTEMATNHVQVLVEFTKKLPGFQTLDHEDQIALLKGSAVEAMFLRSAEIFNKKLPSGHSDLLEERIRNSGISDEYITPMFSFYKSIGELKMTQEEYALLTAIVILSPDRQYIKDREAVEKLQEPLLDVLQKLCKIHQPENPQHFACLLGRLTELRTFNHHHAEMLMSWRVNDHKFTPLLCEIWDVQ
Sequence of human Peroxisome Proliferator-activated Receptor delta (PPARd), PPARD (gene 5467) (Q03181 whole entry, looked up, the tested form may be a part): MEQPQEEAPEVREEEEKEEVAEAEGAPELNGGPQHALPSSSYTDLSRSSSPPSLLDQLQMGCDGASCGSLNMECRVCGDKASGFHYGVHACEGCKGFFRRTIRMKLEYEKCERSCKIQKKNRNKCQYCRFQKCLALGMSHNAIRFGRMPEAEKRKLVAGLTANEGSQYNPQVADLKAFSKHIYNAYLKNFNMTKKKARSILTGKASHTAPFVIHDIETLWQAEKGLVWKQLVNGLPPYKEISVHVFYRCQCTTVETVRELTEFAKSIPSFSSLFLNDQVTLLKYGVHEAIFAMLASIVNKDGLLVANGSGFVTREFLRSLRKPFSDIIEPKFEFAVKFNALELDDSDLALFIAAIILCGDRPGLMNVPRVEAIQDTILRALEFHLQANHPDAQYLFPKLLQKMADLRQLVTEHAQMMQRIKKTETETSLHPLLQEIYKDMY
Sequence of Nuclear receptor subfamily 1 group I member 3 (Homo sapiens) (Q14994 whole entry, looked up, the tested form may be a part): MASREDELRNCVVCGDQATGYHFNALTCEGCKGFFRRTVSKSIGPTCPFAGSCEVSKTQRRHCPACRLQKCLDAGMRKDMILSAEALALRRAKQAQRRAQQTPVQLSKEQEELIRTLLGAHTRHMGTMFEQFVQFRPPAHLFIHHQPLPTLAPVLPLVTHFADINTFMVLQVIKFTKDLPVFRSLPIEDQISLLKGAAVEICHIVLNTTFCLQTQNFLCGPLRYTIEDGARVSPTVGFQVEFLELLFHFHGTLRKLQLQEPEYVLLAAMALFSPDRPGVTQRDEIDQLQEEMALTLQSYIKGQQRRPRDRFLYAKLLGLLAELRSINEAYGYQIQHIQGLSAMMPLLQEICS

## O=c1c2ccccc2c(=O)c2c1cc(Cl)c1[nH]c3c([nH]c12)c(Cl)cc1c(=O)c2ccccc2c(=O)c13
[1]
  outcome: inactive
[2]
  outcome: inactive
[3]
  outcome: inactive
[4]
  outcome: inactive
[5]
  outcome: inactive
[6]
  outcome: inactive
[7]
  outcome: inactive
[8]
  outcome: inactive
[9]
  AC50: 6.28 µM (active)

## CCN(CC)C(=S)S
[10]
  outcome: inactive
[11]
  outcome: inactive
[3]
  outcome: inactive
[4]
  outcome: inactive
[5]
  outcome: inactive
[6]
  outcome: inactive
[12]
  outcome: inactive

## O=C(NC(=O)c1c(F)cccc1F)Nc1ccc(Oc2ccc(C(F)(F)F)cc2Cl)cc1F
[13]
  outcome: inactive
[1]
  outcome: inactive
[14]
  outcome: inactive
[15]
  outcome: inactive
[10]
  outcome: inactive
[4]
  outcome: inactive
[12]
  outcome: inactive
[16]
  outcome: inactive
[7]
  outcome: inactive
[8]
  outcome: inactive
[17]
  outcome: inactive
[18]
  outcome: inactive

## CC(C)C#N
[13]
  outcome: inactive
[14]
  outcome: inactive
[19]
  outcome: inactive
[15]
  outcome: inactive
[10]
  outcome: inactive
[11]
  outcome: inactive
[4]
  outcome: inactive
[12]
  outcome: inactive
[9]
  outcome: inactive

## CN1C(=O)CCS(=O)(=O)C1c1ccc(Cl)cc1 (stereo not given)
[13]
  outcome: inactive
[19]
  outcome: inactive
[4]
  outcome: inactive
[12]
  outcome: inactive
[17]
  outcome: inactive
[18]
  outcome: inactive

## CCOP(O)OCC
[13]
  outcome: inactive
[20]
  outcome: inactive
[3]
  outcome: inactive
[4]
  outcome: inactive
[12]
  outcome: inactive

## O=C(CCN1CC1)OCC(CO)(COC(=O)CCN1CC1)COC(=O)CCN1CC1
[1]
  outcome: inactive
[19]
  outcome: inactive
[5]
  outcome: inactive
[7]
  outcome: inactive
[9]
  AC50: 63.1 µM (active)

## Cc1ccc(C)c2ccccc12
[1]
  outcome: inactive
[20]
  outcome: inactive
[2]
  outcome: inactive
[14]
  outcome: inactive
[15]
  outcome: inactive
[10]
  outcome: inactive
[11]
  outcome: inactive
[3]
  outcome: inactive
[4]
  outcome: inactive
[5]
  outcome: inactive
[12]
  outcome: inactive
[9]
  outcome: inactive

## CC(C)C(=O)Cl
[1]
  outcome: inactive
[20]
  outcome: inactive
[14]
  outcome: inactive
[4]
  outcome: inactive
[9]
  outcome: inactive

## Nc1cc(Cl)cc(Cl)c1
[13]
  outcome: inactive
[1]
  outcome: inactive
[20]
  outcome: inactive
[14]
  outcome: inactive
[10]
  outcome: inactive
[3]
  outcome: inactive
[12]
  outcome: inactive
[16]
  outcome: inactive
[7]
  outcome: inactive
[8]
  outcome: inactive
[9]
  outcome: inactive

## CCCOC(=O)c1ccccc1C(=O)OCCC
[1]
  outcome: inactive
[20]
  outcome: inactive
[14]
  outcome: inactive
[15]
  outcome: inactive
[10]
  outcome: inactive
[11]
  outcome: inactive
[3]
  outcome: inactive
[4]
  outcome: inactive
[6]
  outcome: inactive
[12]
  outcome: inactive
[16]
  outcome: inactive
[7]
  outcome: inactive
[8]
  outcome: inactive
[17]
  outcome: inactive
[18]
  outcome: inactive

## O=P1(NCCCl)OCCCN1CCCl (stereo not given)
[13]
  outcome: inactive
[14]
  outcome: inactive
[10]
  outcome: inactive
[11]
  outcome: inactive
[5]
  outcome: inactive
[9]
  AC50: 37.7 µM (active)
[17]
  outcome: inactive
[18]
  outcome: inactive

## O=C(O)COc1ccccc1
[20]
  outcome: inactive
[10]
  outcome: inactive
[11]
  outcome: inactive
[16]
  outcome: inactive
[7]
  outcome: inactive
[8]
  outcome: inactive
[9]
  outcome: inactive

## O=c1[nH]c(Cl)c(Cl)cc1Cl
[13]
  outcome: inactive
[1]
  outcome: inactive
[2]
  outcome: inactive
[14]
  outcome: inactive
[10]
  outcome: inactive
[11]
  outcome: inactive
[4]
  outcome: inactive
[5]
  outcome: inactive
[6]
  outcome: inactive
[12]
  outcome: inactive
[7]
  outcome: inactive
[8]
  outcome: inactive
[17]
  outcome: inactive
[18]
  outcome: inactive
